Laboratory results as given in the supplement of paper PMC6555819.

These sequences were tested on VDR homodimer (NR concentration 270 nM) (assay: PBM binding z-score (relative to random genomic background probes); higher = stronger binding; sequences stand for … in GC…GCGATTGACAGCGTAGAATGAAGG).
Method in brief: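 Custom Agilent 4×180K protein-binding microarrays carried double-stranded probes, each with a 34-nt variable region. These regions held direct-repeat seeds, single-nucleotide variants, half-site ablations and random human genomic background sequences. Ligand-free nuclear receptor dimers were incubated on the arrays for 1 h, antibodies against each partner (one per run) detected binding, and scanned fluorescence was regression-normalized. Binding z-scores take the random background probes as reference.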

Sequence | PBM binding z-score
CTCGAATGGTCGTGCTCAGGTGAGTATACCAAAC | -0.378
CCTGCTAGGTCATGGTCAGCTAGTCTACAGTATG | 0.287
GCTTGTAGATCAAGGTTAAGAATGACTAAGCTAA | -0.161
CCTATTAGTTGACCATAAGCGCAACCGAAGCTCG | 0.721
CGGACTGGGGCATAAGGTTACCATAAGCCAGCCC | -0.454
CCTGCTAGGTCATGGTCGGCTAATCTACAGTATG | 0.379
CCTAACGGGTCACGAGGTTATAGCACGACGAGCG | 1.91
CTACCAAGGTGAACAAGGTCGTTGTTTACTATTC | 2.16
TCATATAGGTAACGGTGAAAGTCGAACGATATGA | -0.165
CGTCCAAGGTCTGAGAGGTCAGTGAATGCCGAGT | 2.01
CTACCAAGTTGAACAAGGTCGTTGATTACTATTC | 3.58
ATCTCTAGGTAAGACTCAGTTCAGTTAAGAACGC | 1.6
TCTATTAGTTGATTGGGGCAACCGAAACAGCGGA | 0.77
AGAATGAGGTTATACGTAGCTCAGGGAAGAAAGT | 0.643
ATCTCTATGTAAAGATAGTTCAGTGAATGCAAAT | 0.366
CCTCGCAGGCCAGGGTCACTCAAGCATTTCGCTT | 1.43
ATATGTAGGTTAAGGTTCATTCAGGTTGGTTCGC | 6.72
TAGCCTAGGTCATTGGGCCAGCATAGTACGCATC | 0.817
TCTTGTAGGTCAGCAGGTTAAGAAAGCTGGCCAA | 0.0594
CCTACTGGGCCACGAAAGGTCAGTGATTCAGTGA | 0.0755

Sequence | PBM binding z-score
CCGACTGGGGCATAAGATTACCATAAGCCAGCCC | -0.442
ATATGTAGGTTACATTCGGGTCATTCAGGCTATG | 3.31
ACTCGGACGACAAAGGTCAGAGCTACGCCAGTGA | 0.688
GCTAGCTGGTCAGTAAAAGGTCACACACCGGTCG | 1.37
CCGACTGGGGTATAAGGTTACCATAAGCCAGCCC | -0.0356
TCATATAGGTAAAGGTGAAATTCGAACGATATGA | -0.144
CGTCCAAGGTAAAAGGTCAGTGAAGAGATGACGG | 0.435
AGTCAAAGTACAGGACGAGGTAACGTAAAGCACG | -0.0315
CCTACTGGGCCATCAGGTTATTGATATCAACGTT | -0.275
TAGCCTAGGTCATTCAGAGGCCAGTATAGAAAGC | 1.14
CCTACAGGGCCATTCAGAGGTCATTGATCATATG | 4.16
CGTCCAAGGTCAATGCTAGGTCAGTGGAAGCATT | 3.57
GCTGCTAGGTCAGGCTGGTCAGCTAACGGGTACG | -0.177
TCTAGTTGGTCCAAGGTCACACACTCGAAATGCG | 3.22
CATACAGGGTCAGCTAGGCCATAGTAGGGACGGC | 1.1
CCTCGGAGGACAACAGGACGTCAGAGCTGCCAGA | -0.354
TCGAGTAGGTTAGTCGGGGCAATCAGCCAACATA | -0.417
CGTCGAAGGTCAGCAGGTCAGTGAAAGCGACGTG | 1
TAGCCTAGGTCATTCAGGGGCCCGTATAGAAAGC | 1.32
GCTAGCAAGCCATTTGGGTCACTCAATGACGGGC | -0.322
